This is a sample that favours compounds with a hit; in the whole collection about 3.9% have one here.
SKOV3 invasion – ovarian cancer metastasis inhibition, 3D TME model. SKOV3ip1-GFP adhesion/invasion on 3D omental model, fluorescence. Potency, µM (series often up to 45.8 µM), without a hit: at the top dose activity change, negative = inhibition, actives largely listed as inhibitors. hit rate 0.1% among 46,000;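 note: potency is the fitted concentration of half-maximal effect; plate controls were DMSO wells for no effect and tomatine positive control wells for full effect; nearly all actives have a fitted effect of over 65% in size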
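A 3D layer of primary human omental fibroblasts, mesothelial cells, fibronectin and collagen I, grown 48 hr, received SKOV3ip1-GFP cells in serum-free medium plus compounds at 0.36-46 umol/L. After 2 hr RT and 16 hr 37 C, fixed adherent GFP cells were counted; normalized to DMSO and tomatine.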
FH mod – Identification of activators of human fumarate hydratase by quantitative high-throughput screening; hit rate 0.22% among 54,000; AID 1347055, 2019; Fumarate hydratase, mitochondrial (Homo sapiens), P07954; FH coupled MDH/diaphorase resazurin fluorescence, 15 min; Potency, µM (top dose mostly 79.9 µM), inactives show at the highest dose activity change, negative = inhibition, actives largely listed as inhibitors; note: potency is the fitted concentration of half-maximal effect; % is set by controls: 0 for no effect and ±100 for the full control effect; the screen sought activators but most active calls are inhibition curves; nearly all actives have a fitted effect of over 45% in size
GPR32 ag – agonists of human resolvin D1 receptor DRV1 (GPR32); O75388; CHO-K1 GPR32 beta-arrestin PathHunter luminescence, 90 min; zero percent set by DMSO-only wells; activation, % at 76.9 µM; hit rate 2.5% among 48,000;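 active = activation of at least 60% and not above a set upper limit, about 1 call in 100 departs from these limits; inconclusive = activation of 40% to 60%, or above that upper limit; inactive = activation under 40%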; note: 0% is about no effect
Target sequence (O75388 whole entry, looked up): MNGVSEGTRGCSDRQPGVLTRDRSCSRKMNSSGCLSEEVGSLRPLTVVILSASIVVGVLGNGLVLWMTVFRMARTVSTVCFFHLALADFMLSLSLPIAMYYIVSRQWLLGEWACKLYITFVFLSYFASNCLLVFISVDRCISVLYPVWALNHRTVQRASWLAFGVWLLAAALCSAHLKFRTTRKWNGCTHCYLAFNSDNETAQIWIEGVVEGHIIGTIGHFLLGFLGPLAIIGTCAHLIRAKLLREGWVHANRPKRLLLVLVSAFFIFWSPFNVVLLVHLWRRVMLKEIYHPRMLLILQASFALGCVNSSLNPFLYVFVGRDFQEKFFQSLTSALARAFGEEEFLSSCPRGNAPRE
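Agonism was scored as beta-arrestin recruitment to ProLink-fused GPR32 in stably transfected CHO-K1 cells, giving a chemiluminescent beta-Gal signal; compounds were incubated 90 min at 37 °C.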
NTMT1 inhibitor – blocks human N-terminal methyltransferase 1 activity. hit rate 2.5% among 59,000. Potency, µM (series often up to 114 µM), for inactives: at the top dose activity change, negative = inhibition, most hits filed as inhibitors. Q9BV86. AID 1645870. NTMT1 MTase-Glo SAH luminescence, purified enzyme;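 note: potency is the fitted concentration of half-maximal effect; plate controls were DMSO vehicle for no effect and no enzyme for full effect; nearly all actives have a fitted effect of over 65% in size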
Target sequence (Q9BV86 whole entry, looked up): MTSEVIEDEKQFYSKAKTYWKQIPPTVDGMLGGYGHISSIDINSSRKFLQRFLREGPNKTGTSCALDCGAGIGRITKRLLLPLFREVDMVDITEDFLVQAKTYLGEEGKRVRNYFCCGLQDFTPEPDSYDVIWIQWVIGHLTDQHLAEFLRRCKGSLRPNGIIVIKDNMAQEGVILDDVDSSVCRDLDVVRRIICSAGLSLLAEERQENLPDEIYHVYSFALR
An asterisk follows results filed as active; i = inactive; ? = inconclusive; nt = no result shown; ! = repeats disagree; [ ] = remark or other dose. Unless noted, calls come from the whole dose curve; as a rule, active = well fitted curve in the direction sought with a large enough effect; inconclusive = small, poorly fitted or top-dose-only effect, or another doubt; inactive = no such curve, though single readings can be large; an effect the other way counts as inactive or inconclusive.

SMILES | SKOV3 invasion | FH mod | GPR32 ag | NTMT1 inhibitor
O=C(CCNS(=O)(=O)c1ccc2c(c1)CCN2C(=O)C1CC1)N1CCN(c2ccc(F)cc2)CC1 | -3% | -8% | 69* | 15%
Cn1c(=O)oc2cc(S(=O)(=O)NC(Cc3ccccc3)C(=O)NCc3ccc(F)cc3)ccc21 (configuration not stated) | i | 9% | -6 | 9%
C[C@@H]1O[C@@H](O[C@H]2[C@H](O)[C@@H](C(=O)O)O[C@@H](O[C@H]3CC[C@@]4(C)C(CC[C@]5(C)C4CC=C4C6CC(C)(C)CC[C@]6(C(=O)O)CC[C@]45C)C3(C)C)[C@@H]2O[C@@H]2O[C@H](CO)[C@@H](O)[C@H](O)[C@H]2O)[C@H](O)[C@H](O)[C@H]1O (some centres not stated) | nt | -9%[20.6 µM] | nt | -21%[12.6 µM]
CCN(c1ccccc1)S(=O)(=O)c1ccc2[nH]cc(C(=O)NC3CCCCC3)c(=O)c2c1 | i | -18% | 29 | 4%
COc1ccccc1NC(=O)Cn1nnc(C(=O)NCc2ccc3c(c2)OCO3)c1N | i | -3% | 42 | 5%
C[C@@H](Oc1cc(-n2cnc3ccc(CN4CCN(C)CC4)cc32)sc1C(N)=O)c1ccccc1C(F)(F)F | 1% | 1%[53.3 µM] | nt | 8.9µM*
Cc1ccc(C)c(NC(=O)Nc2cccc(-c3cn4cccnc4n3)c2)c1 | i | 3% | 80* | ?
CN(C)CCC[C@@]1(c2ccc(F)cc2)OCc2cc(C#N)ccc21 | nt | -2%[53.3 µM] | -3 | 25µM*
COc1cc(NC(=O)CN(c2cc(C)cc(C)c2)S(=O)(=O)c2c(C)[nH]c(=O)[nH]c2=O)cc(OC)c1 | 1% | -5% | 12 | 13%
CC(C)CCNc1ncnc2c1cnn2-c1cccc(Cl)c1 | ? | -5% | 92* | ?
O=C(Nc1cccc(C(F)(F)F)c1)Nc1cccs1 | i | -8% | ? | 4%
C=CCCN1CCC2(CC1)CN(C(=O)c1c(F)cccc1F)c1ccc(Cl)cc12 | nt | 0% | nt | 5%[57.5 µM]
O=C(CSc1nc2cc3ccccc3cc2[nH]1)Nc1ccc(F)cc1 | -8% | -12% | 65* | 9%
CCN1CCN(CCCNC(=O)CS(=O)(=O)Cc2nc(-c3ccccc3C)oc2C)CC1 | i | 7% | 0 | -1%
COc1ccc2[nH]cc(CCNC(=O)Nc3cccc(F)c3)c2c1 | 3% | -13% | 93* | -1%
Cc1ccc(N(CC(=O)Nc2ccc(C)c(F)c2)S(=O)(=O)c2c(C)n[nH]c2C)cc1 | 0% | -20% | 102* | 2%
Cc1ccc(-c2cc(C(=O)NCC[S+](=O)([O-])O)c3ccccc3n2)cc1C | nt | nt | nt | 0%
COC(=O)c1cc(Nc2nc3ccccc3nc2NS(=O)(=O)c2ccc(C)cc2)ccc1Cl | i | ? | 99* | 2%
Cc1cccc(C)c1OCC(=O)Nc1nonc1-c1ccc(Br)cc1 | 3% | -18% | -1 | 13%
O=C(CN1C(=O)COc2ccc(Cl)cc21)Nc1cccc(F)c1 | -5% | -1% | -13 | -16%
O=C(O)c1ccc(Nc2nc3ccccc3n3cnnc23)cc1 | 7% | ? | -3 | 13µM*
Cc1cccc(Oc2ccc3c(c2)Oc2ccccc2NC3=O)c1 | i | -4% | 95* | ?
COc1cccc(C2=CC(c3ccccc3F)n3ncc(C(=O)Nc4ccc(F)cc4)c3N2)c1 (configuration not stated) | ? | -26% | 71* | 22µM*
Cc1csc(CNc2ncnc3ccc(-c4ccoc4)cc23)c1 | nt | nt | nt | -11%
Cc1ccc(Cl)cc1Nc1nn2c(=O)c3ccc(C(=O)NCc4cccs4)cc3nc2s1 | -7% | 3% | 29 | 79µM*
SMILES | SKOV3 invasion | FH mod | GPR32 ag | NTMT1 inhibitor
Cc1ccc(-n2ncc3c(NCCCN4CCOCC4)ncnc32)cc1Cl | 0% | -14% | 14 | ?
CC[N+](CC)(CC)CCOc1cccc(OCC[N+](CC)(CC)CC)c1OCC[N+](CC)(CC)CC | 21% | -14%[53.3 µM] | -7 | 8.9µM*!
COc1ccc(C2Nc3ccccc3C(=O)N2Cc2ccncc2)cc1COc1c(C)cc(NC(C)=O)cc1C (configuration not stated) | nt | nt | nt | 11%
O=C(Cn1c(=O)oc2cc(S(=O)(=O)NCc3ccccc3)ccc21)NCc1ccc(Cl)cc1 | i | 6% | 19 | -1%
Cc1cc(O)c(C)c(C)c1O | nt | 3%[53.3 µM] | -11 | -26%[57.5 µM]
Cc1ccc(OCC(=O)Nc2c(Cl)ccc3nsnc23)cc1C | i | -3% | 84* | 13%
O=C(NCC(=O)N1CC[C@H](NC2CCC(O)(c3ccc(-c4ncccn4)cn3)CC2)C1)c1cccc(C(F)(F)F)c1 (some centres not stated) | nt | 21% | nt | -3%
CN(C)C(=S)SC(=S)N(C)C | nt | 0%[53.3 µM] | -15 | 25µM*
CC(C)(NS(=O)(=O)c1ccc2c(Cl)cnc(N=C(N)N)c2c1)C(=O)O | nt | nt | nt | 3%
CC(=O)Nc1ccc(Cl)cc1C(=O)c1ccc[nH]1 | nt | nt | nt | 5%
CN1CC[C@@H](c2c(O)cc(O)c3c(=O)cc(-c4ccccc4Cl)oc23)[C@@H](O)C1 | 17% | -2%[53.3 µM] | nt | 24µM*!
CC(C)CC(=O)OC[C@@]1(O)C[C@@]23CC[C@H]4[C@@](C)(CCC[C@@]4(C)C(=O)O)[C@@H]2CC[C@@H]1C3 | nt | 1%[53.3 µM] | nt | 14%[29.8 µM]
COc1ccccc1NC(=O)c1c(NCc2ccc(C)o2)sc2c1CCCCC2 | i | -20% | -19 | 28µM*
Cc1ccc(CNC(=O)Cn2nc(N3CCN(c4ccccc4)CC3)ccc2=O)cc1 | 8% | 5% | 32 | 15%
COc1ccc(-c2nc(CNS(=O)(=O)c3ccc(F)cc3)cs2)cc1 | 9% | -19% | -18 | -3%
O=C(NC1CCCCC1)c1c[nH]c2ccc(S(=O)(=O)Nc3ccccc3F)cc2c1=O | 12% | ? | 101* | ?
COc1ccc2c(c1)C(c1ccc(F)cc1)=C(CN1CCCC1)CO2 | nt | nt | nt | 6%
COc1ccc(C(=O)NCC(c2cccs2)S(=O)(=O)c2cccs2)cc1 (configuration not stated) | -9% | -1% | 83* | 1%
Cc1c(C(=O)O)oc2c1-c1nn(Cc3ccc(Cl)cc3)cc1CC2 | 3% | -39% | -24 | 50µM*
CCc1ccc(NC(=O)CN2C(=O)c3cccc4cccc2c34)cc1 | 1% | nt | 120* | nt
O=C(Nc1cc(C(F)(F)F)cc(C(F)(F)F)c1)c1cnc(Cl)nc1C(F)(F)F | nt | -14% | nt | ?
CCOc1ccc(CCNC(=O)c2cc3cc4ccc(OC)cc4nc3s2)cc1OCC | i | -14% | 65* | 13%
COc1ccccc1N1CCN(CC(O)COc2ccc(C)cc2C(C)(C)C)CC1 (configuration not stated) | ? | -32% | 6 | ?
CNCCN(C)Cc1cn[nH]c1-c1ccc(OC2CC(OCCC3CCOCC3)C2)cc1 (configuration not stated) | nt | nt | nt | 26%[57.5 µM]
CCC(Oc1ccccc1)C(=O)N1CCN(Cc2cc(=O)n3nc(-c4cccc(C)c4)sc3n2)CC1 (configuration not stated) | 4% | 1% | 61* | -9%
Cc1ccc(-c2nc3ccccc3[nH]2)cc1NC(=O)COc1ccccc1[N+](=O)[O-] | ? | 6% | 79* | 9%
CC1=CC(=O)CC(C)(C)C1(O)CCC(C)O (configuration not stated) | nt | -2% | nt | 9%[57.5 µM]
Clc1cccc(-n2ncc3c(NCCCN4CCOCC4)ncnc32)c1 | ? | -5% | 85* | 50µM*
Cc1ccc(-c2nc3scc(CCNS(=O)(=O)c4ccc(Oc5ccccc5)cc4)n3n2)cc1 | -15% | -2% | -5 | 12%

Source: PubChem BioAssay (National Center for Advancing Translational Sciences (NCATS))
